Measurements from the supplement of paper PMC6555819.

Columns and labels:
Test in all cases: PBM binding z-score (relative to random genomic background probes); higher = stronger binding; sequences stand for … in GC…GCGATTGACAGCGTAGAATGAAGG
[1] = test system: RARb homodimer (NR concentration 270 nM)
Procedure, shortened: (§1)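 For binding z-scores, the reference was random background probes on custom Agilent 4×180K protein-binding microarrays. These arrays were incubated 1 h with ligand-free nuclear receptor dimers in PBS pH 7.4, 2% milk, 0.02% Triton X-100, 1 mM DTT, 0.2 mg/mL BSA and 0.4 mg/ml salmon testes DNA. Fluorescence was scanned after antibody detection of each partner (one per run) and regression-normalized.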

[2] = test system: RARg homodimer (NR concentration 270 nM)
Procedure, shortened: as §1

[3] = test system: RXRa DBDmut IVT, anti-RXR (DBD mutation: RXRa K156A/R161A, NR concentration 90 nM)
Procedure, shortened: as §1

[4] = test system: RXRa homodimer (NR concentration 180 nM)
Procedure, shortened: as §1

[5] = test system: THRa:RXRa (NR concentration 90 nM, RXRa partner concentration 90 nM)
Procedure, shortened: as §1

[6] = test system: THRa homodimer (NR concentration 90 nM)
Procedure, shortened: as §1

[7] = test system: VDR homodimer (NR concentration 270 nM)
Procedure, shortened: as §1

[8] = test system: VDR:RXRa (NR concentration 270 nM, RXRa partner concentration 90 nM)
Procedure, shortened: as §1

Sequence | PBM binding z-score [1] | PBM binding z-score [2] | PBM binding z-score [3] | PBM binding z-score [4] | PBM binding z-score [5] | PBM binding z-score [6] | PBM binding z-score [7] | PBM binding z-score [8]
CGTCCAAGGTCAAAGGTCACTGAAGAGATGACGG | 5.74 | 8.6 | 4.13 | 10.1 | 4.9 | 3.25 | 4.21 | –
CCTAGTTGGTCAGGAGGTCACAAACCGGATATGA | 3.97 | 4.1 | 0.534 | 4.38 | 3.31 | 2.01 | 2.44 | –
GATACGGGGTCAGCTAGAGGCCAGAGTATGGAAA | 4.12 | 6.6 | 3.39 | 7.4 | 4.28 | 1.14 | 2.68 | –
ATCGAAAGGTCGAAAGTGAGTATACCCACCCGAA | 1.74 | 3.15 | 1.22 | 3.52 | 1.51 | -0.286 | 0.782 | –
CGTCCGAGGTCAATGCTAGGTCAGTGAAAGCATT | 4.93 | 6.71 | 4.03 | 6.61 | 4.6 | 2.97 | 4.57 | –
TAGCCTAGGTCATTTGGCCAGTATAGTACGCATC | 2.59 | 4.08 | 1.99 | 2.73 | 2.65 | 0.679 | 1.27 | –
AGTCAAAGTTCAGGACGAGGTACCGTAAAGCACG | 3.04 | 4.98 | 2.91 | 3.07 | 2.66 | 0.724 | 1.78 | –
CGTCCAAGGTCACCAGGTCAGTGAAAGCGACGTG | 5.13 | 7.7 | 3.61 | 7.13 | 4.45 | 4.12 | 3.44 | –
ATCGAAACGTCGTGAGGTGAGTATACAGAAAGGC | -0.153 | 0.49 | -0.879 | 0.393 | 1.63 | 0.771 | -0.417 | –
CGAACTAAGTCACCAGGACAGTGAAGAGGTTGGA | 0.502 | 0.343 | 0.000632 | 0.285 | 1.27 | 0.708 | 0.106 | –
ATATGTAGGTTACATGCGGGTCATTCAGGCTATG | 2.51 | 2.18 | 0.745 | 3.16 | 2.85 | 0.633 | 2.05 | –
TCTGCTTGGTCAACGATGGTCAGCTAATCTGCTA | 0.448 | 0.624 | -0.0435 | 0.237 | 0.139 | -1.13 | -1.09 | –
GCTGCTAGGTCAACTGAAGGTCAGCTAAAGCTCG | 5.31 | 7.38 | 1.68 | 4.88 | 4.03 | 1.66 | 1 | –
CCTCGGAGGTCAGAAGGTCAGAGCTGTCCGCTTT | 5.21 | 7.12 | 2.31 | 6.44 | 3.41 | 0.451 | 1.47 | –
GCTAGTGGGTCAGTAAAAGGTCACACACCGGTCG | 5.72 | 6.65 | 0.518 | 6.21 | 4.09 | 1.66 | 2.18 | –
CCTTACGGGTCACTCCAGGTTCTAGCATCGGAGT | 2.64 | 4.07 | 1.4 | 4.18 | 4.32 | 0.0825 | 1.07 | –
CCGACTGGGGCAACGGTTACCATACTCAGTACGA | 0.463 | 0.749 | -0.399 | 0.0122 | -0.149 | -0.243 | -0.248 | –
TCTCGGAGGACACGAAACGTCAGAGCTCGACATC | 0.176 | 1.27 | 0.694 | 0.0278 | 1.1 | 0.276 | -0.34 | –
CAAACTAGGTCAAGAGGTCAAACTCCGCTTCCCG | 5.81 | 7.93 | 3.21 | 8.2 | 4.49 | 2.71 | 5.63 | –
TCGAGTAGGTTAGGGGGGCATTCAGGGATGAAGA | 2.58 | 2.54 | 2.58 | 2.32 | 3.86 | 2.28 | 3.28 | –
CGTCCAAGGTCAATGCAAGGTCAGTGAAAGCATT | 5.5 | 7.06 | 3.92 | 6.02 | – | 4.02 | 3.85 | –
CGTCCAAGGTCAATGCGAGGTCAGTGAAAGCATT | 5.27 | 6.95 | 3.59 | 6.15 | – | 4.23 | 4.73 | –
ATACCAAGGTCATCGTGAGGTCGTTGATACTAAC | 4.72 | 6.27 | 3.76 | 6.49 | – | 3.91 | 5.41 | –
CGTCCAAGGTCAAGGTCACTGAAAGAGACTCGAA | 5.6 | 8.3 | 3.73 | – | – | 4.35 | 4.03 | –
CGAACTAGGTCAAAGGTCAGTGAAAGGCGACGTA | 5.03 | 6.89 | 2.37 | – | 4.55 | 1.2 | 1.85 | 5.88
TGGCCTAGGTCATGCGGGCCAGTATAGTGTCGGC | 2.85 | 4.45 | -0.03 | 3.03 | 2.68 | 0.284 | 0.128 | –
TCTGCTGGGTCAACGATGGTCAGCTAATCTGCTA | 2.96 | 4.31 | 0.782 | 2.58 | 2.65 | -0.44 | -0.395 | –
GATACAGGGTCAACTAGAGGCCAGAGTATGGAAA | 3.92 | 5.56 | 2.92 | 6.53 | 3.79 | 0.92 | 2.44 | –
